This is a sample that favours compounds with a hit; in the whole collection about 0.68% have one here.
UGM FP inh: blocks M. tuberculosis UGM enzyme; purified UGM, fluorescence polarization probe displacement; inhibition, % at 10 µM; 320,000 tested, 0.06% active; AID 504406; in the data active = inhibition above about 10%, passing the limit was not always enough; inconclusive = no clear call, values can overlap the other calls
Sa ugtP lethal: compounds lethal to S. aureus RN4220 ugtP deletion mutant | 330,000 tested, 0.54% active | growth inhibition, % (concentration not given with the values) | OD600 growth, 16 h; in the data active = growth inhibition above about 68%
RN4220 kill: kills Staphylococcus aureus RN4220; inhibition, % (test concentration not listed); 330,000 tested, 0.33% active; AID 1259311; S. aureus RN4220 growth, OD600, 16 h; in the data active = inhibition above about 85%
Rv3671c protease: inhibits the M. tuberculosis serine protease Rv3671c | inhibition, % at 5.96 µM | AID 2606 | P9WHR9 | 320,000 tested, 0.048% active; in the data active = inhibition above about 38%;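 also: extracellular domain of Rv3671c used as enzyme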
Target sequence (P9WHR9 whole entry, looked up, the tested form may be a part): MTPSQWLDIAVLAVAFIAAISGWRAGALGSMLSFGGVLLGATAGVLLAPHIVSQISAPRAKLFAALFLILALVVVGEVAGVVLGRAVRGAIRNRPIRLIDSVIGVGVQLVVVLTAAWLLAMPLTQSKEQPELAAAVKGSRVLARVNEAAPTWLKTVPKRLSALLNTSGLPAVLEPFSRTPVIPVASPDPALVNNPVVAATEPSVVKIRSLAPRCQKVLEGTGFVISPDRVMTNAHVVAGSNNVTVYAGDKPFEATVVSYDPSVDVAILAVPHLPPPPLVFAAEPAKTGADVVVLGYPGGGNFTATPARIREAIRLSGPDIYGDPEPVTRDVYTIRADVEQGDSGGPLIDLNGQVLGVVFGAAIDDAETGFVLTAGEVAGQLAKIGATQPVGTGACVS
Mtb hypoxia rep: Mtb hypoxia fluorescent reporter inhibition. 300,000 tested, 0.1% active. fluorescence inhibition, % (no concentration beside the values). M. tuberculosis hypoxia-regulated fluorescent reporter, fluorescence; in the data active = fluorescence inhibition mostly above about 23%, no sharp cut-off; inactive = mostly below about 17%
Mtb bLac sens: beta-lactam sensitization of Mtb H37Rv. M. tuberculosis H37Rv growth with meropenem, percent inhibition. inhibition, % at 25 µM. 330,000 tested, 0.27% active. AID 434955; call rule not given here;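 also: growth measured after seven days incubation then overnight dye step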
Of the large screens only hits and unclear results are named; the others gave an inactive call; ! = not active in a repeat.

CCCC=C(CCC)C(NC(=O)Cc1ccccc1)c1ccc(C(=O)OC)cc1 (stereo not given)	none (no result: UGM FP inh, Rv3671c protease, Mtb bLac sens)
Cc1cc2ccccc2cc1C(=O)c1ccccc1	none (no result: UGM FP inh, Rv3671c protease, Mtb bLac sens)
COc1ccc(C=NNC(=O)Cc2ccc(Cl)cc2)cc1OC	none (no result: UGM FP inh, Rv3671c protease, Mtb bLac sens)
CCOC(=O)N=Nc1c2ccccc2c2nc3no[nH]c3nc12	Sa ugtP lethal 100.1, RN4220 kill 100.2 (not shown: UGM FP inh, Rv3671c protease, Mtb hypoxia rep, Mtb bLac sens)
ON=Cc1cc(Br)ccc1OCc1cccc(F)c1	Sa ugtP lethal 82.5 (no result: UGM FP inh, Rv3671c protease, Mtb hypoxia rep, Mtb bLac sens)
O=Nc1c2nc3ccccc3n(O)c-2c2ccccc12	Sa ugtP lethal 89.6
COC(CC(O)C(C)C(O)COCc1ccccc1)OC (stereo not given)	none (no result: UGM FP inh, Rv3671c protease, Mtb bLac sens)
Cc1nnc(SCC2=C(C(=O)O)N3C(=O)C(NC(=O)Cc4ccccc4)C3SC2)s1 (stereo not given)	Sa ugtP lethal 100, RN4220 kill 100 (not shown: Mtb hypoxia rep)
O=C(c1ccccc1F)n1c2c(c3ccccc31)CCCC2	Sa ugtP lethal 93.3
C=CCN1c2ccccc2[C@]23CC(C(=O)OC)N(C(=O)OCC)C2=NC(C(=O)OC)=C(C(=O)OC)C13 (stereo not given in full)	none (no result: UGM FP inh, Rv3671c protease, Mtb bLac sens)
Cc1[nH][nH]c(=O)c1C(c1c(C)[nH][nH]c1=O)c1cn(Cc2ccc(Cl)c(Cl)c2)c2ccccc12	Sa ugtP lethal 88.0
CN1CC[C@]2(CCN3CCc4c(oc5ccccc45)C3C2)N(C)C1=O (stereo not given in full)	none (no result: UGM FP inh, Rv3671c protease, Mtb bLac sens)
Cc1noc(C)c1NC(=O)N(C)CC1Oc2ccc(NS(=O)(=O)c3cccs3)cc2C(=O)N(C(C)CO)CC1C (stereo not given)	none (no result: UGM FP inh, Rv3671c protease, Mtb bLac sens)
c1ccc(-c2nc3nonc3nc2-c2ccccc2)cc1	Sa ugtP lethal 98, RN4220 kill 97
COC(=O)C1=C(c2ccc(C(C)=O)cc2)CC2CCC1N2C(=O)N1CCCC1 (stereo not given)	none (no result: UGM FP inh, Rv3671c protease, Mtb bLac sens)
Clc1ccc(CSC(Cn2ccnc2)c2ccc(Cl)cc2Cl)cc1 (stereo not given)	RN4220 kill 97 (not shown: Mtb hypoxia rep)
Cc1c(N)c(C(C)(C)C)cc(C(C)(C)C)c1[N+](=O)[O-]	Sa ugtP lethal 94.7
CCN1/C(=C/c2ccc3cc(C)ccc3[n+]2CC)Sc2cc(C)c(C)cc21	Sa ugtP lethal 100, RN4220 kill 100, Mtb hypoxia rep 40 (no result: UGM FP inh, Rv3671c protease, Mtb bLac sens)
CCCCOC(=O)C[N+](C)(C)CCOC1CC2CCC1(C)C2(C)C (stereo not given)	Sa ugtP lethal 89
CC1(C)CC[C@]2(C(=O)O)CC[C@]3(C)C(=CCC4[C@@]5(C)CCC(O)C(C)(C)C5CC[C@]43C)C2C1 (stereo not given in full)	Sa ugtP lethal 91.3! (no result: UGM FP inh, Rv3671c protease, Mtb bLac sens)
CCN1C(=O)C2C(C)C3=C4C(CC5C(=O)N(CC)C(=O)C5C4[C@@]4(C)C(=NCC5CC5)OC(=O)N4C3=O)C2C1=O (stereo not given in full)	none (no result: UGM FP inh, Rv3671c protease, Mtb bLac sens)
COc1cc2sc3ccc(-c4ccc5[nH]ccc5c4)cc3c(=O)c2cc1OC	none
CCOc1ccc2oc(C(=O)OCC(=O)NCc3ccc(OC)cc3)c(C)c2c1	Mtb hypoxia rep 32.4
Cc1cc(N2C(=O)C(O)=C(C(=O)c3cc4ccccc4o3)C2c2cccc(Br)c2)no1 (stereo not given)	Sa ugtP lethal 100.2, RN4220 kill 100.4
CCN1/C(=C/c2ccc3cc(C)ccc3[n+]2CC)Sc2ccccc21	Sa ugtP lethal 100, RN4220 kill 100 (not shown: Mtb hypoxia rep)
Cc1[nH][nH]c(=O)c1C(c1c(C)[nH][nH]c1=O)c1cn(Cc2ccc(F)cc2)c2ccccc12	none
COCc1nnc(NC(=O)c2ccc(S(=O)(=O)N3CCCc4ccccc43)cc2)o1	none
O=C(c1ccccc1)c1ccc2ccccc2c1	none (no result: UGM FP inh, Rv3671c protease, Mtb bLac sens)
O=C(Nc1nnc(C2CC2)o1)c1ccc(S(=O)(=O)N2CCCc3ccccc32)cc1	Sa ugtP lethal 94, RN4220 kill 89
O=C(NC(=S)Nc1ccc(S(=O)(=O)Nc2nccs2)cc1)c1ccc(F)c(F)c1	Sa ugtP lethal 96.8
Cc1[nH]n(C2=NCCS2)c(=O)c1N=Nc1cccc(C(F)(F)F)c1	Sa ugtP lethal 99.2, RN4220 kill 99.4
COc1cc(C2C(C(=O)c3cc4ccccc4o3)=C(O)C(=O)N2c2cc(C)on2)cc(OC)c1OC (stereo not given)	none (no result: Sa ugtP lethal, RN4220 kill, Mtb hypoxia rep)
CC1=CC(C)[C@H](C=Nn2c(=O)[nH]c3c([nH]c4ccc(Br)cc43)c2=O)C(C)C1 (stereo not given in full)	Sa ugtP lethal 66 (no result: UGM FP inh, Rv3671c protease, Mtb bLac sens)
O=C(COC(=O)C1COc2ccccc2O1)Nc1cccc(Cl)c1 (stereo not given)	none
COc1cc(C(=O)Nc2cc(S(=O)(=O)N3CCOCC3)ccc2N2CCOCC2)ccc1OC(F)F	Mtb hypoxia rep 23 (no result: UGM FP inh, Rv3671c protease, Mtb bLac sens)
COc1ccc(C2C=CCN(C(=O)Oc3ccc(C(F)(F)F)cc3)CC(=O)N2Cc2ccc(F)cc2)cc1 (stereo not given)	none (no result: UGM FP inh, Rv3671c protease, Mtb bLac sens)
CCC(C)C1NC(=O)c2cc([N+](=O)[O-])cc(F)c2OCCC(C(N)=O)NC(=O)C(CCCCN)NC1=O (stereo not given)	none (no result: UGM FP inh, Rv3671c protease, Mtb bLac sens)
CCN1/C(=C/C=C/c2sc3ccccc3[n+]2CC)Sc2ccccc21	none (no result: Sa ugtP lethal, RN4220 kill, Mtb hypoxia rep)
CC1CN(C(C)CO)C(=O)c2cc(NC(=O)Nc3ccc4c(c3)OCO4)ccc2OC1CN(C)S(=O)(=O)c1cn(C)cn1 (stereo not given)	none (no result: UGM FP inh, Rv3671c protease, Mtb bLac sens)
CCc1ccc[n+](-c2[nH]c(=O)sc2C=NNC([S-])=Nc2ccccc2)c1	none (no result: UGM FP inh, Rv3671c protease, Mtb bLac sens)
CCn1cc(C(=O)O)c(=O)c2cc(F)c(N3CCN(C(=S)NC(=O)c4ccccc4Br)CC3)cc21	Sa ugtP lethal 98.9, RN4220 kill 97.7
O=C(Nc1ccccc1)Nc1cc(OCC(F)(F)F)cc(OCC(F)(F)F)c1	Sa ugtP lethal 93.8, RN4220 kill 90.4 (no result: UGM FP inh, Rv3671c protease, Mtb bLac sens)
CS(=O)(=O)N1c2ccccc2[C@@]2(Br)CC3C(=O)NC(Cc4ccccc4)C(=O)N3C12 (stereo not given in full)	none (no result: UGM FP inh, Rv3671c protease, Mtb bLac sens)
COC(=O)c1ccc(C2C(C(=O)c3cc4ccccc4o3)=C(O)C(=O)N2c2cc(C)on2)cc1 (stereo not given)	none (no result: Sa ugtP lethal, RN4220 kill, Mtb hypoxia rep)
O=[N+]([O-])c1cccc(N=Nc2ccc(O)cc2O)c1	none (not shown: UGM FP inh, Rv3671c protease, Mtb hypoxia rep, Mtb bLac sens)
CN(C)S(=O)(=O)c1ccc(C(=O)OCC(=O)NC(=O)NC2CCCC2)cc1	Mtb hypoxia rep 30.7
CSc1ccc(CN(C)CC(=O)N(C)CC(=O)Nc2ccccc2Br)cc1	none
CON=C(C(=O)NC1C(=O)N2C(C(=O)O)=C(COC(C)=O)CSC12)c1csc(N)n1 (stereo not given)	Sa ugtP lethal 100, RN4220 kill 100 (not shown: UGM FP inh, Rv3671c protease, Mtb hypoxia rep, Mtb bLac sens)
C#CCOCCOCCOCCNc1nc(N2CCOCC2)nc(N2CCN(C(=O)C(CCC(=O)O)n3cc(C(N)Cc4ccc(O)cc4)nn3)CC2)n1 (stereo not given)	none (no result: UGM FP inh, Rv3671c protease, Mtb bLac sens)
CC(=O)OCC1=C(C(=O)OC(C)(C)C)N2C(=O)[C@@H](NC(=O)Cc3ccccc3)[C@H]2SC1	Sa ugtP lethal 94, RN4220 kill 96 (no result: UGM FP inh, Rv3671c protease, Mtb bLac sens)
CC1CN(C(C)CO)C(=O)c2cccc(NS(=O)(=O)c3cn(C)cn3)c2OC1CN(C)Cc1ccc(C(=O)O)cc1 (stereo not given)	none (no result: UGM FP inh, Rv3671c protease, Mtb bLac sens)
CCN1C(=O)C2C(c3ccc(SC4CCCCC4)c(OC)c3)N[C@@](Cc3ccccc3)(C(=O)OC)C2C1=O (stereo not given in full)	none (no result: UGM FP inh, Rv3671c protease, Mtb bLac sens)
COc1cccc(C=NNc2ncc(C(F)(F)F)cc2Cl)c1O	Sa ugtP lethal 99, RN4220 kill 100 (no result: UGM FP inh, Rv3671c protease, Mtb hypoxia rep, Mtb bLac sens)
